{"source": "the antibiotic and cytotoxicity screens of Wong et al. (2023)", "note": "About 1,500 (3.8%) of roughly 39,000 compounds were called active. This excerpt belongs to a sample that is enriched for actives."}
{"test_system": "HSkMC (human skeletal muscle cells)", "assay": "cytotoxicity call (relative viability < 0.9)", "settings": "10 µM"}
{"smiles": "COc1ccc(NC(=O)Nc2ccc3c(c2)C(=O)N([C@H](C)CO)C[C@@H](C)[C@H](CN(C)S(=O)(=O)c2ccc(Cl)cc2)OCCCC[C@@H](C)O3)cc1", "cytotoxicity call": "inactive"}
{"smiles": "C=C(/C=C/CNS(=O)(=O)c1ccc(C)cc1)[C@H](O)[C@H]1CCCN1S(=O)(=O)c1ccccc1[N+](=O)[O-]", "cytotoxicity call": "inactive"}
{"smiles": "C[C@@H]1CCCCO[C@H](CN(C)Cc2ccc(Cl)c(Cl)c2)[C@@H](C)CN([C@@H](C)CO)C(=O)c2cc(NC(=O)C3CCCCC3)ccc2O1", "cytotoxicity call": "active"}
{"smiles": "COc1ccc(S(=O)(=O)N(C)C[C@@H]2Oc3c(NC(=O)NC(C)C)cccc3C(=O)N([C@H](C)CO)C[C@@H]2C)cc1", "cytotoxicity call": "inactive"}
{"smiles": "C[C@@H]1CN([C@@H](C)CO)C(=O)c2cc(NS(C)(=O)=O)ccc2O[C@@H](C)CCCCO[C@@H]1CN(C)S(=O)(=O)c1cccs1", "cytotoxicity call": "inactive"}
{"smiles": "Cc1ccc(-c2csc(-c3ccc(CN)cc3)n2)cc1", "cytotoxicity call": "active"}
{"smiles": "C[C@H]1CN([C@@H](C)CO)C(=O)c2cc(NC(=O)Cn3cnnn3)ccc2O[C@@H]1CN(C)C(=O)NC1CCCCC1", "cytotoxicity call": "inactive"}
{"smiles": "C[C@@H]1CN([C@H](C)CO)C(=O)c2cc(C#CCN(C)C)cnc2O[C@@H]1CN(C)C(=O)c1ccc2c(c1)OCO2", "cytotoxicity call": "inactive"}
{"smiles": "C[C@H](CO)N1C[C@H](C)[C@H](CN(C)Cc2ccc3c(c2)OCO3)Oc2ccc(NC(=O)Nc3ccc(C(F)(F)F)cc3)cc2C1=O", "cytotoxicity call": "active"}
{"smiles": "C[C@H]1CN([C@@H](C)CO)C(=O)Cc2cc(NC(=O)Nc3ccc(C(F)(F)F)cc3)ccc2O[C@@H]1CN(C)S(=O)(=O)c1ccc(Cl)cc1", "cytotoxicity call": "inactive"}
{"smiles": "C[C@@H]1CN([C@@H](C)CO)C(=O)c2cc(NC(=O)NC3CCCCC3)ccc2O[C@@H](C)CCCCO[C@H]1CN(C)Cc1ccc(Cl)c(Cl)c1", "cytotoxicity call": "inactive"}
{"smiles": "C[C@H](CO)N1C[C@H](C)[C@H](CN(C)C(=O)Nc2cccc3ccccc23)Oc2ccc(NC(=O)Nc3ccc(F)cc3)cc2C1=O", "cytotoxicity call": "inactive"}
{"smiles": "C[C@H]1CN([C@@H](C)CO)C(=O)c2cccc(NC(=O)Nc3ccccc3)c2O[C@H]1CN(C)Cc1ccc(-c2ccccc2)cc1", "cytotoxicity call": "inactive"}
{"smiles": "COc1ccc(S(=O)(=O)Nc2ccc3c(c2)C(=O)N([C@@H](C)CO)C[C@H](C)[C@@H](CN(C)C(=O)Nc2c(C)noc2C)O3)cc1", "cytotoxicity call": "inactive"}
{"smiles": "CC(C)(C)NCC(O)COc1ccccc1C1CCCC1.O=S(=O)(O)O", "note": "(stereo unspecified)", "cytotoxicity call": "inactive"}
{"smiles": "C[C@@H]1CN([C@H](C)CO)C(=O)c2cccc(NC(=O)Nc3ccc(C(F)(F)F)cc3)c2O[C@H]1CN(C)Cc1ccc2c(c1)OCO2", "cytotoxicity call": "inactive"}
{"smiles": "O=C(N[C@@H](c1ccc(-c2ccccc2)cc1)c1cnccn1)C1CCN(Cc2cccc(C(F)(F)F)c2)CC1", "cytotoxicity call": "inactive"}
{"smiles": "O=C(C[C@@H]1CC[C@@H]2[C@H](COC[C@@H](O)CN2C(=O)Nc2ccc(F)cc2)O1)NCCCN1CCOCC1", "cytotoxicity call": "inactive"}
{"smiles": "C[C@H]1CN([C@@H](C)CO)C(=O)Cc2cc(NC(=O)C3CC3)ccc2O[C@H]1CN(C)S(=O)(=O)c1cn(C)cn1", "cytotoxicity call": "inactive"}
{"smiles": "COc1ccc(NC(=O)Nc2ccc3c(c2)C(=O)N([C@@H](C)CO)C[C@@H](C)[C@H](CN(C)C(=O)C2CCCCC2)OCCCC[C@H](C)O3)cc1", "cytotoxicity call": "inactive"}
{"smiles": "COc1ccc(-c2cnc3c(c2)C(=O)N([C@H](C)CO)C[C@H](C)[C@H](CN(C)C(=O)Cc2ccncc2)O3)cc1", "cytotoxicity call": "inactive"}
{"smiles": "C[C@H]1CN([C@@H](C)CO)C(=O)Cc2cc(NC(=O)Nc3ccc(F)cc3)ccc2O[C@H]1CN(C)Cc1ccc(-c2ccccc2)cc1", "cytotoxicity call": "active"}
{"smiles": "O=C(OC[C@H]1O[C@@H](OC(=O)c2cc(O)c(O)c(O)c2)[C@H](OC(=O)c2cc(O)c(O)c(O)c2)[C@@H](OC(=O)c2cc(O)c(O)c(O)c2)[C@@H]1OC(=O)c1cc(O)c(O)c(O)c1)c1cc(O)c(O)c(O)c1", "cytotoxicity call": "active"}
{"smiles": "C[C@H](CO)N1C[C@H](C)[C@@H](CN(C)C(=O)Nc2ccccc2)Oc2ccc(NC(=O)Nc3ccc(C(F)(F)F)cc3)cc2CC1=O", "cytotoxicity call": "inactive"}
{"smiles": "C=C1[N-]O[N+](O)=C1CN(Cc1c(C)no[n+]1[O-])OC(C)=O", "cytotoxicity call": "inactive"}
{"smiles": "Cc1ccc(NC(=O)Nc2cc(C(F)(F)F)ccc2F)cc1Nc1ccc2c(c1)NC(=O)/C2=C\\c1ccc[nH]1", "cytotoxicity call": "active"}
{"smiles": "O=C1NC[C@@H](c2ccccc2)OC(=O)[C@H](Cc2ccc(F)cc2)CCC=CC[C@@H]1CC(=O)N(CCO)Cc1ccccc1", "cytotoxicity call": "inactive"}
{"smiles": "O=C1O[C@H](c2ccccc2)[C@H](c2ccccc2)N2[C@H]1[C@@H](C(=O)NC[C@@H](O)c1ccccc1)[C@]1(C(=O)Nc3ccc(C#CC4(O)CCCCCC4)cc31)[C@H]2c1ccccc1OCCO", "cytotoxicity call": "inactive"}
{"smiles": "COc1ccc(S(=O)(=O)Nc2ccc3c(c2)C(=O)N([C@@H](C)CO)C[C@@H](C)[C@@H](CN(C)Cc2ccc(C(F)(F)F)cc2)OCCCC[C@H](C)O3)cc1", "cytotoxicity call": "inactive"}
{"smiles": "Cc1cc(C(=O)Nc2cccc3c2O[C@H](CN(C)C(=O)Nc2ccc4c(c2)OCO4)[C@@H](C)CN([C@H](C)CO)C3=O)n(C)n1", "cytotoxicity call": "inactive"}
{"smiles": "C[C@@H]1CCCCO[C@H](CN(C)C(=O)Nc2ccc3c(c2)OCO3)[C@@H](C)CN([C@H](C)CO)C(=O)c2cc(NC(=O)CCC(F)(F)F)ccc2O1", "cytotoxicity call": "inactive"}
{"smiles": "C[C@H](CO)N1C[C@H](C)[C@H](CN(C)C(=O)NC2CCCCC2)OCc2ccccc2-c2c(n(C)c3ccccc23)C1=O", "cytotoxicity call": "inactive"}
{"smiles": "CCc1ccc(/C=C2\\SC(=O)N(CCCCCCNC(=O)c3ccc(Nc4ccc([N+](=O)[O-])c5nonc45)cc3)C2=O)cc1", "cytotoxicity call": "inactive"}
{"smiles": "Nc1ccc(Nc2ccccc2)cc1", "cytotoxicity call": "inactive"}
{"smiles": "Cc1cc(-c2ccc(N=Nc3ccc4c(S(=O)(=O)[O-])cc(S(=O)(=O)[O-])c(N)c4c3O)c(C)c2)ccc1N=Nc1ccc2c(S(=O)(=O)[O-])cc(S(=O)(=O)[O-])c(N)c2c1O.[Na+].[Na+].[Na+].[Na+]", "cytotoxicity call": "active"}
{"smiles": "COc1ccc(NC(=O)N(C)C[C@H]2Oc3ccc(NS(C)(=O)=O)cc3C(=O)N([C@H](C)CO)C[C@H]2C)cc1", "cytotoxicity call": "inactive"}
{"smiles": "N#C[C@@H]1[C@H](c2ccc(C#Cc3ccccn3)cc2)[C@@H](CO)N1C(=O)CN1CCOCC1", "cytotoxicity call": "inactive"}
{"smiles": "Cc1ccc(S(=O)(=O)N(C)C[C@@H]2OCCCC[C@H](C)Oc3ccc(NC(=O)Nc4c(C)noc4C)cc3C(=O)N([C@H](C)CO)C[C@H]2C)cc1", "cytotoxicity call": "inactive"}
{"smiles": "C[C@@H]1CN([C@@H](C)CO)C(=O)Cc2cc(NC(=O)Nc3ccccc3)ccc2O[C@@H]1CN(C)Cc1ccc(-c2ccccc2)cc1", "cytotoxicity call": "inactive"}
{"smiles": "Cc1ccc(-c2ccc3c(c2)O[C@H](CN(C)C(=O)Nc2ccc(C(F)(F)F)cc2)[C@@H](C)CN([C@@H](C)CO)S3(=O)=O)cc1", "cytotoxicity call": "active"}
{"smiles": "CNC(=O)c1c(F)cccc1Nc1nc(Nc2cc3c(cc2OC)CCN3C(=O)CN(C)C)nc2[nH]ccc12", "cytotoxicity call": "active"}
{"smiles": "C[C@@H]1CCCCO[C@@H](CN(C)C(=O)Nc2cccc3ccccc23)[C@H](C)CN([C@H](C)CO)C(=O)c2cc(NC(=O)CCC(F)(F)F)ccc2O1", "cytotoxicity call": "inactive"}
{"smiles": "C[C@@H]1CCCCO[C@H](CN(C)C(=O)c2ccncc2)[C@H](C)CN([C@H](C)CO)C(=O)c2cc(NS(=O)(=O)c3ccc(Cl)cc3)ccc2O1", "cytotoxicity call": "inactive"}
{"smiles": "C[C@H]1CN([C@@H](C)CO)C(=O)c2cccc(NC(=O)C3CCCCC3)c2O[C@H]1CN(C)Cc1ccc(Oc2ccccc2)cc1", "cytotoxicity call": "inactive"}
{"smiles": "C[C@H](CO)N1C[C@H](C)[C@H](CN(C)Cc2ccc(-c3ccccc3)cc2)Oc2ccc(NC(=O)Nc3ccc(F)cc3)cc2C1=O", "cytotoxicity call": "inactive"}
{"smiles": "C[C@H](CO)N1C[C@H](C)[C@H](CN(C)C(=O)c2ccc3c(c2)OCO3)Oc2ncc(C#CCN(C)C)cc2C1=O", "cytotoxicity call": "inactive"}
{"smiles": "C[C@H]1CN([C@@H](C)CO)C(=O)c2cc(NC(=O)Nc3ccc(C(F)(F)F)cc3)ccc2O[C@@H]1CN(C)Cc1ccc(C(F)(F)F)cc1", "cytotoxicity call": "active"}
{"smiles": "Cn1nnc2c(N3CCC(O)CC3)ncnc21", "cytotoxicity call": "inactive"}
{"smiles": "C[C@H](CO)N1C[C@H](C)[C@H](CN(C)S(=O)(=O)c2ccc(F)cc2)Oc2ccc(NS(=O)(=O)c3ccc(F)cc3)cc2C1=O", "cytotoxicity call": "inactive"}
{"smiles": "C[C@@H]1CN([C@H](C)CO)C(=O)c2cc(NS(=O)(=O)c3ccc(Cl)cc3)ccc2O[C@@H]1CN(C)Cc1ccc(Oc2ccccc2)cc1", "cytotoxicity call": "active"}
{"smiles": "C[C@@H]1CN([C@H](C)CO)C(=O)Cc2cc(NC(=O)Nc3ccc(C(F)(F)F)cc3)ccc2O[C@@H]1CN(C)Cc1ccc(C(=O)O)cc1", "cytotoxicity call": "inactive"}
{"smiles": "C[C@H]1CN([C@@H](C)CO)C(=O)c2cccc(NC(=O)Nc3ccc4c(c3)OCO4)c2O[C@H]1CN(C)S(C)(=O)=O", "cytotoxicity call": "inactive"}
{"smiles": "C[C@@H]1CN([C@H](C)CO)C(=O)CCCn2cc(nn2)CO[C@H]1CN(C)C(=O)Nc1ccc(C(F)(F)F)cc1", "cytotoxicity call": "inactive"}
{"smiles": "Cc1cc(C(=O)Nc2cccc3c2O[C@H](CN(C)S(=O)(=O)c2ccc(F)cc2)[C@@H](C)CN([C@H](C)CO)C3=O)n(C)n1", "cytotoxicity call": "inactive"}
{"smiles": "C[C@H](CO)N1C[C@H](C)[C@@H](CN(C)C(=O)Nc2ccc(C(C)(C)C)cc2)OCc2cn(nn2)CCCC1=O", "cytotoxicity call": "inactive"}
{"smiles": "CCOC(=O)c1ccc(NC(=S)N[C@@H](NC(=O)c2ccc(Br)cc2)C(Cl)(Cl)Cl)cc1", "cytotoxicity call": "active"}
{"smiles": "C[C@@H]1CN([C@H](C)CO)C(=O)c2c(c3ccccc3n2C)-c2ccccc2CO[C@H]1CN(C)C(=O)Nc1cccc(C(F)(F)F)c1", "cytotoxicity call": "inactive"}
{"smiles": "O=C(C[C@@H]1CC=CC[C@@H](Cc2ccc(F)cc2)C(=O)OC[C@H](Cc2c[nH]c3ccccc23)NC1=O)NCCO", "cytotoxicity call": "inactive"}
{"smiles": "C[C@@H]1CN([C@@H](C)CO)C(=O)Cc2cc(NS(=O)(=O)c3cn(C)cn3)ccc2O[C@@H]1CN(C)Cc1ccncc1", "cytotoxicity call": "inactive"}
{"smiles": "C[C@H](CO)N1C[C@H](C)[C@H](CN(C)CC2CCOCC2)Oc2cc(C#Cc3ccccc3F)ccc2S1(=O)=O", "cytotoxicity call": "inactive"}
{"smiles": "COc1ccccc1-c1cccc(-c2nc(C(=O)NCc3ccncc3)cc3c2[C@@H](CCO)N([S@@](=O)C(C)(C)C)C3)c1", "cytotoxicity call": "inactive"}
{"smiles": "C[C@H](CO)N1C[C@H](C)[C@@H](CN(C)S(=O)(=O)c2ccc(F)cc2)Oc2ccc(NC(=O)Nc3cccc4ccccc34)cc2C1=O", "cytotoxicity call": "inactive"}
{"smiles": "C[C@@H]1CN([C@@H](C)CO)C(=O)c2cccc(NC(=O)Nc3ccc(F)cc3)c2O[C@H]1CN(C)Cc1ccc(Cl)c(Cl)c1", "cytotoxicity call": "inactive"}
{"smiles": "C[C@@H]1CN([C@H](C)CO)C(=O)c2cc(NC(=O)Nc3ccccc3)ccc2O[C@H]1CN(C)C(=O)Nc1cccc2ccccc12", "cytotoxicity call": "inactive"}
{"smiles": "COc1ccc2[nH]c3c(-c4cccc5ccccc45)nccc3c2c1", "cytotoxicity call": "active"}
{"smiles": "CCCNC(=O)[C@@]1(Sc2ccc(C)cc2)CC(=O)N(Cc2ccccc2C(F)(F)F)[C@@H]1c1ccc(CO)cc1", "cytotoxicity call": "inactive"}
{"smiles": "Cc1ccc(S(=O)(=O)Nc2ccc3c(c2)C(=O)N([C@@H](C)CO)C[C@H](C)[C@@H](CN(C)C(=O)Nc2ccc(F)cc2)OCCCC[C@@H](C)O3)cc1", "cytotoxicity call": "inactive"}
{"smiles": "Cc1ccc(S(=O)(=O)Nc2ccc3c(c2)C(=O)N([C@@H](C)CO)C[C@@H](C)[C@@H](CN(C)Cc2ccc(C(F)(F)F)cc2)OCCCC[C@H](C)O3)cc1", "cytotoxicity call": "inactive"}
{"smiles": "O=C1OCC=C[C@H]2O[C@@]34C=CCN(Cn5nnc6ccccc65)C(=O)[C@H]3N(CCO)C(=O)[C@@H]4[C@@H]12", "cytotoxicity call": "inactive"}
